# Compound activity from PubChem BioAssay.
# DUSP1 inh – MKP-1 phosphatase inhibitors, primary screen, biochemical, in vitro. Dual specificity protein phosphatase 1 (Homo sapiens), P28562. recombinant MKP-1, OMFP hydrolysis fluorescence. inhibition, %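 (compounds tested at a single concentration somewhere between 10 and 100 µM)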. 65,000 tested, 0.15% active;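 active = inhibition above about 50%, limit read from the data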;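 note: 0% = DMSO max control wells and 100% = wells with enzyme stopped by NaOH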
# Target sequence (P28562 whole entry, looked up): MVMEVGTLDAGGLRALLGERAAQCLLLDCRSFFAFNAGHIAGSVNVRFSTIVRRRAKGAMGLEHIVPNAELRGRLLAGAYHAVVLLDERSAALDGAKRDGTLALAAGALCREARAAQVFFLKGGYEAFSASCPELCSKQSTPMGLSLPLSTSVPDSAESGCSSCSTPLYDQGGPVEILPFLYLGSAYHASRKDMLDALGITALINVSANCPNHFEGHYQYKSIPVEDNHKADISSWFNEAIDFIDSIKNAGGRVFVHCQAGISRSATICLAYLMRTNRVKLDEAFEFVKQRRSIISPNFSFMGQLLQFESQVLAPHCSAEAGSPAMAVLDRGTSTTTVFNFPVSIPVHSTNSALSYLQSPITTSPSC
# M1 antag – antagonists of rat M1 muscarinic receptor | Muscarinic acetylcholine receptor M1 (Rattus norvegicus), P08482 | CHO-M1 cells, Fluo-4 calcium, ACh EC80 antagonist mode; active compounds read low | B-score at 10 µM | 64,000 tested, 3.4% active | AID 628, 2007;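 active = calcium fluorescence response, raw or row-and-column corrected B-score, differing from the plate sample mean either way at a set confidence level, mostly lower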
# Cdc25B inh – inhibitors of Cdc25B phosphatase catalytic domain, primary screen, biochemical, OMFP fluorescence; M-phase inducer phosphatase 2 (Homo sapiens), P30305; AID 368, 2006; inhibition, %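 (compounds tested at 10 µM final in the well)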; recombinant Cdc25B, OMFP fluorescence Ex485/Em525; 65,000 tested, 0.1% active; in the data active = inhibition above about 50%
# MMP13 inh – human MMP13 inhibitors, primary screen, biochemical, FRET peptide cleavage. MMP-13 fTHP FRET cleavage, Mca fluorescence. inhibition, % at 4 µM. 65,000 tested, 0.07% active;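 active = inhibition above the mean of compound-free control plate wells plus 3 SD, cut at about 14% in these data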;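 note: 0% = DMSO wells and 100% = wells with reference MMP-13 inhibitor after basal subtraction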
# Hsp90 block – tumor Hsp90 inhibitors, primary screen, cell lysate, fluorescence polarization, NCI-N417 lysate; 64,000 tested, 0.35% active; Cy3B-geldanamycin FP displacement; inhibition, % at 30 µM;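 active = inhibition above 50%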;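 note: 0% = tracer plus lysate wells and 100% = tracer alone without lysate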
# M1 agonist – M1 muscarinic receptor agonists, primary screen, CHO-M1 cells, Fluo-4 calcium, agonist mode | Fluo-4 calcium fluorescence; active compounds read high | AID 626, 2007 | 64,000 tested, 3% active | Muscarinic acetylcholine receptor M1 | B-score at 10 µM;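 active = fluorescence rise, raw or as B-score row- and column-corrected plate score, outside the 99.7% band of its plate's samples, either direction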
# M1 antag confirm – rat M1 muscarinic receptor antagonists, confirmation, CHO cells, Fluo-4 calcium, duplicate. shares compounds with M1 antag. ACh EC80 antagonism; active compounds read low. calcium response (max-min fluorescence) at 10 µM. 1,700 tested, 43% active. AID 677, 2007;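 active = calcium response below the same-plate mean of wells given acetylcholine alone at its 80%-effect dose, minus 3 SD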;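 note: raw fluorescence intensity difference in arbitrary instrument units and not normalized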
# mGluR4 antag – human mGluR4 response to M1 antagonist hits, M1 allosteric modulator project, cell-based, antagonist mode, secondary assay 1 | shares compounds with M1 antag | CHO-mGluR4 calcium flux, Fluo-4 fluorescence, glutamate EC80; active compounds read low | fluorescence response (max-min) at 10 µM | 1,700 tested, 0.9% active | AID 678, 2007;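 active = fluorescence response below the plate's average for near-maximal glutamate wells, less 3 SD of those wells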;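 note: raw unnormalized fluorescence span taken in the window right after glutamate addition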
# * hit, by the source's call; nt = not tested or not shown. Only some compounds are listed: those with a hit (about 6.1% of all), similar ones and a draw of the others.
SMILES,DUSP1 inh,M1 antag,Cdc25B inh,MMP13 inh,Hsp90 block,M1 agonist,M1 antag confirm,mGluR4 antag
CC1CCN(CC(C)OC(=O)c2ccc3c(c2)OCCO3)CC1 (configuration not stated),0,-12*,-4,0,-1,0.041,92*,240
CC(NC(=O)CSc1ncnc2nc[nH]c12)c1ccccc1 (configuration not stated),6,-3.8*,-14,nt,nt,0.39,667,259
O=C(COC(=O)c1ccc(S(=O)(=O)Nc2ccccc2)cc1)NCCN1C(=O)CSC1=O,1,-1,0,-11,-1,-0.52,nt,nt
CCc1ccc2nc(NC3=NCN(CCOC)CN3)nc(C)c2c1,-6,0.035,-17,-3,-2,-0.25,nt,nt
COc1ccc(S(=O)(=O)N2CCC(C(=O)Nc3ccccc3C)CC2)c2cccnc12,5,0.68,-10,1,0,0.21,nt,nt
CCC(=O)Nc1cccc(NC(=O)c2ccc3c(c2)OCCO3)c1,-12,-2.6*,-3,2,-3,0.23,605,216
CC1Oc2ccccc2N(CC(=O)N(Cc2ccccc2)Cc2ccccn2)C1=O (configuration not stated),-12,0.56,15,3,-2,3.6,nt,nt
CCOC(=O)c1cnc2c(Cl)c(Cl)ccc2c1N1CCN(C)CC1,-9,-3.1*,-6,2,-7,-0.52,511,211
Cn1nnnc1SCC(=O)N1c2ccccc2Sc2ccc(Cl)cc21,2,-2.7*,-5,2,0,0.0043,446*,231
CC1(C)CC(N2CCC(=O)N(C3CC(C)(C)NC(C)(C)C3)C2)CC(C)(C)N1,9,-3.2*,0,0,0,-0.095,547,199
CN(C)CCCNC(=O)CC(c1ccccc1)c1ccccc1O (configuration not stated),-3,-1,-2,4,-4,0.29,nt,nt
CN(C)C(CNc1nnnn1-c1ccccc1)c1ccco1 (configuration not stated),12,-0.79*,-12,1,-16,-0.64,477,221
COCc1[nH]nc2c1C(c1ccsc1)C(C#N)=C(N)O2 (configuration not stated),-5,-2.7*,-1,-2,-5,-0.019,552,200
Cn1cc(CN2CCN(c3ccccc3)CC2)c2ccccc21,-6,-4.3*,-12,1,-7,-0.63,459*,191
CCOc1ccc2nc(NC(=O)C3CCCN(S(=O)(=O)c4cccs4)C3)sc2c1 (configuration not stated),2,nt,-4,0,-1,nt,nt,nt
Cc1cc(NC(=O)Cn2nnc3sc4c(c3c2=O)CCCC4)no1,21,-5*,-5,4,-4,-0.74,549,248
CCOC(=O)N1CCC2(CC1)CC(=O)c1c(ccc3oc(C(=O)O)c(C)c13)O2,6,-3.3*,-4,-80,-2,0.044,668,242
CCOC(=O)c1ccc(Oc2c(C)oc3c(CN4CCN(C)CC4)c(O)ccc3c2=O)cc1,15,-4.4*,0,-341,2,-0.19,405*,250
Cc1cccc(OCC(=O)Nc2ccc3c(c2)OCCO3)c1,-2,-5*,-13,1,1,0.28,653,247
CCSC1=C(C#N)C2(CCCCC2)C(C#N)=C(N)N1,30,-2.7*,-3,-2,-5,-0.91,505,212
O=C(NC1CCCCCC1)c1cccs1,1,0.059,-16,4,-3,-0.54,nt,nt
CC(C)Oc1ccc(NC(=O)c2ccncc2)cc1,8,-1.2,-3,0,-9,-1.2,nt,nt
Cn1c(N)c(C(=O)COC(=O)C2(c3cccc(F)c3)CCCC2)c(=O)n(C)c1=O,11,-2.8*,6,-16,-3,-0.45,630,208
CCN(CC)CCNC(=O)c1cc2c(-c3ccc(Cl)cc3)nn(C)c2s1,-16,-2.9*,-10,-150,-6,-0.55,444,205
COc1cc(C(=O)Nc2ccc(OCC(=O)O)cc2)cc(OC)c1OC,5,nt,-14,-1,0,nt,nt,nt
SMILES,DUSP1 inh,M1 antag,Cdc25B inh,MMP13 inh,Hsp90 block,M1 agonist,M1 antag confirm,mGluR4 antag
COc1ccc(NC(=O)C2CCCCN2CC(=O)OCc2ccccc2)cc1OC (configuration not stated),16,-2.7*,-9,-5,-2,-1,610,210
CCCNC(=O)C1=C(C)C(=O)OC12CCC(C)CC2 (configuration not stated),-6,-2.2*,-7,-9,-3,0.2,602,225
CCN(CC)C(=O)C1CCCN(C/C=C/c2ccccc2)C1 (configuration not stated),4,-2.7*,-12,2,-2,4,566,240
COc1ccc(OC)c(NC(=O)C2C3CC4OC(=O)C2C4C3)c1 (configuration not stated),7,0.083,-8,4,-10,0.084,nt,nt
Cc1ccc(N2CC(c3nc4ccccc4[nH]3)CC2=O)c(C)c1 (configuration not stated),-12,0.19,-4,5,2,-0.42,nt,nt
COC(=O)c1sc2ccccc2c1NC(=O)c1cccs1,-4,-1.4*,-3,5,5,0.99,642*,173
COc1ccc(N(C)S(=O)(=O)c2cccc(C(=O)Nc3ccc(-n4cnnn4)cc3)c2)cc1,31,0.58,-5,-5,-3,-0.1,nt,nt
CCCCC(=O)Nc1ccc(F)c(Cl)c1,1,0.075,-3,0,-3,0,nt,nt
CC1CCc2cc(F)ccc2N1C(=O)CSc1nnc(-c2cccs2)n1C (configuration not stated),3,-6.1*,2,10,-1,-0.57,545,181
CN1C(=S)SC(/[N+]([O-])=C\c2ccco2)C1(C)C (configuration not stated),-2,-0.24,4,-1,3,-0.0083,nt,nt
Clc1ccccc1C1SCC2Nc3ccccc3CN21 (configuration not stated),1,0.017,6,2,-6,0.21,nt,nt
COc1cc(NC(=O)c2cccs2)cc(OC)c1,-3,-3.4*,-17,3,-3,-0.54,658,331
CC1CCCC(C)N1C(=O)CSc1nnc(CSc2ncccn2)n1C (configuration not stated),11,0.79,-16,1,-2,-1.2,nt,nt
